# Test results published in PubChem BioAssay (EPA / NIEHS).
# Records with an inconclusive call do not appear. Active and inactive are the calls of the source. Rule for the calls: active = hit-call score of the fitted dose curve at least 0.9, where 1 is the maximum; inconclusive = response in the unintended direction; inactive = score below 0.9.
# Test: ACEA_ER_AUC_viability: ACEA Biosciences xCELLigence Real-Time Cell Analysis on Estrogen Receptor Agonism for Viability (AID 2283782);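 note: continuous compound exposure with impedance area under curve over 80 h; hit means loss of impedance signal meaning reduced cell growth or viability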
# Procedure, shortened: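 T-47D human breast cells in phenol red-free RPMI1640 with 10% charcoal-stripped FBS were dosed with an 8-point 1:4 dilution series from 100 uM top final concentration, in duplicate. Impedance-based growth was followed for 80 h; AUC analysed versus DMSO.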
SMILES,AC50,outcome
C=Cc1ccncc1,37.3 µM (active),
Nc1ccc2c(O)cc(S(=O)(=O)O)cc2c1,,inactive
CC(C)(C)c1ccc(C(=O)O)cc1,50 µM (active),
COC(CC(C)CCCC(C)(C)O)OC (configuration not stated),,inactive
Cc1cc(C)nc(NS(=O)(=O)c2ccc(N)cc2)n1,,inactive
CCC(=O)OCCOc1ccccc1,,inactive
COc1ccc(N)c([N+](=O)[O-])c1,,inactive
CC(C)CCOC(=O)c1ccccc1,,inactive
NCC1CCCC(CN)C1 (configuration not stated),,inactive
Cc1ccc(OC(=O)c2ccccc2O)cc1,50 µM (active),
C=C(C)C(=O)OCC(CC)(COC(=O)C(=C)C)COC(=O)C(=C)C,,inactive
C[C@H]1C[C@@H](O)CC(C)(C)C1,50 µM (active),
CCCC(=O)c1ccccc1,,inactive
C=CCCC(=O)/C=C/C1C(C)=CCCC1(C)C (configuration not stated),68.8 µM (active),
CCCCCCC(O)CCCCCCCCCCC(=O)O (configuration not stated),,inactive
CCN(CCC#N)c1ccc(N=Nc2ccc([N+](=O)[O-])cc2)cc1,,inactive
CCCCCCC(=O)c1ccccc1,,inactive
C=CCCCCCCCCCC,,inactive
CC(=O)Nc1ccc(C(=O)CCl)cc1,21.5 µM (active),

SMILES,AC50,outcome
C=CCN(CC=C)CC=C,61.2 µM (active),
Cc1cc(CCC(=O)OCCOCCOCCOC(=O)CCc2cc(C)c(O)c(C(C)(C)C)c2)cc(C(C)(C)C)c1O,,inactive
C=C(C#N)C(=O)OCC,78.9 µM (active),
COc1ccccc1[N+](=O)[O-],,inactive
CC(C)(CO)[C@@H](O)C(=O)NCCC(=O)O,,inactive
COc1ccc(N=Nc2cc(C)c(N=Nc3ccc(S(=O)(=O)O)cc3)cc2OC)cc1,,inactive
CS(=O)(=O)c1ccc(Cl)cc1,,inactive
C=C(C)C1CC=C(C)C(=O)C1 (configuration not stated),68.2 µM (active),
CN(C)C(=O)Nc1ccc(Oc2ccc(Cl)cc2)cc1,,inactive
CC/C=C\CCOC(=O)CC,,inactive
CC(=O)C1(C)CC2=C(CCCC2(C)C)CC1C (configuration not stated),50 µM (active),
OCCCCC(O)CO (configuration not stated),,inactive
CC(=O)O[C@@H]1C[C@@H]2CC[C@@]1(C)C2(C)C,,inactive
COc1cc([C@@H]2c3cc4c(cc3[C@@H](O[C@@H]3O[C@@H]5CO[C@@H](C)O[C@H]5[C@H](O)[C@H]3O)[C@H]3COC(=O)[C@H]23)OCO4)cc(OC)c1O,10.6 µM (active),
C=C(C)[C@H]1CC=C(C)C(=O)C1,,inactive
CCCCCCCCCCCCCCCC(=O)OC/C=C(C)/C=C/C=C(C)/C=C/C1=C(C)CCCC1(C)C,40 µM (active),
COc1cccc(OC)c1O,,inactive
Oc1ccc2cc(SSc3ccc4cc(O)ccc4c3)ccc2c1,87.1 µM (active),
